# High-throughput results: PubChem BioAssay, several laboratories
# Most compounds without a hit are left out; they make up all but 5.4% or so of the library.
# PP5 primary = PP5 phosphatase inhibitors, primary screen, biochemical, fluorescence. inhibition, % at 6.7 µM. purified PP5c, OMFP substrate fluorescence. Serine/threonine-protein phosphatase 5 (Homo sapiens), P53041. 320,000 compounds, 0.18% hits;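 active = inhibition above the campaign's mean inhibition across all tested compounds plus 3 SD, cut at about 9.5% in these data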;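 also: 0% = DMSO only and 100% = 100 µM cantharidin control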
# PP1 inh = PP1-alpha phosphatase inhibitors, primary screen, counter-screen for PP5 inhibitor project, biochemical, fluorescence, OMFP substrate, single point. inhibition, % at 6.7 µM. 320,000 compounds, 0.9% hits. purified PP1alpha. Serine/threonine-protein phosphatase PP1-alpha catalytic subunit (Homo sapiens), P62136. AID 2235, 2010;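 active = inhibition above the mean inhibition of all tested compounds plus 3 SD, computed separately for each screening campaign, cut at about 15% in these data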
# Target sequence (P62136 whole entry, looked up): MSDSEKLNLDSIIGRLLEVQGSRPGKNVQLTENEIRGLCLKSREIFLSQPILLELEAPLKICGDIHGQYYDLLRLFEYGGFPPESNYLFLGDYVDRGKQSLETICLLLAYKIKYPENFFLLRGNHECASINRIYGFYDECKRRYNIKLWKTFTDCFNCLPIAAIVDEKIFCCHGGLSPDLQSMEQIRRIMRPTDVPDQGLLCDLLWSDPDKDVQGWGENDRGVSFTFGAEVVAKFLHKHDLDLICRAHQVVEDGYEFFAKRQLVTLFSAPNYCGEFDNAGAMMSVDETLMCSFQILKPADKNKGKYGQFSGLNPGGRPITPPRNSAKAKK
# CSC inhib = cancer stem cell viability inhibitors, primary screen, luminescence; inhibition, % at 7.5 µM; AID 2717, 2010; 300,000 compounds, 1.1% hits; cancer stem cell-like cells viability; in the data active = inhibition above about 75%; inconclusive = no clear call, values can overlap the other calls; tested in HMLE shEcad cells
# ALR inh = inhibitors of human ALR sulfhydryl oxidase, primary screen, biochemical, H2O2 detection, HRP-luminol luminescence, single point. inhibition, % (no concentration beside the values). 290,000 compounds, 3.8% hits. FAD-linked sulfhydryl oxidase ALR (Homo sapiens), P55789. purified ALR, DTT oxidation;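 active = mean replicate inhibition above about 79%, with every replicate also reaching it, limit read from the data; inconclusive = only one of the two criteria met; inactive = mean below limit and not every replicate reaching it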
# Target sequence (P55789 whole entry, looked up): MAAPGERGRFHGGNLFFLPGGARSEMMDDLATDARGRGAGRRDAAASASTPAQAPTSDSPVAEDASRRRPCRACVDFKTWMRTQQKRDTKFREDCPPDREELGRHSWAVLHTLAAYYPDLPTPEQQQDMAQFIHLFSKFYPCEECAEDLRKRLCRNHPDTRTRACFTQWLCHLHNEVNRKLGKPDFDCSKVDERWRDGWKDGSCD
# Calb FLC = C. albicans growth inhibition with fluconazole, primary screen, CaCi-2 strain, Alamar Blue fluorescence; AID 1979, 2009; 300,000 compounds, 0.57% hits; growth inhibition, % (concentration not given with the values); C. albicans CaCi-2 (fluconazole-resistant clinical isolate) + fluconazole, 48 h;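 active = growth inhibition above about 58% in most replicates, limit read from the data, passing the limit was not always enough; inconclusive = exactly half the replicates above a set limit; inactive = most replicates below a set limit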;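 also: all wells also contain fluconazole at 8 µg/ml as a sub-toxic cotreatment; 0% = median of DMSO wells and 100% = median of geldanamycin control wells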
# Numbers without * were called inactive; ? = inconclusive; nt = no result given.
SMILES,PP5 primary,PP1 inh,CSC inhib,ALR inh,Calb FLC
O=C(CCN1C(=O)S/C(=C\c2ccc(Cl)cc2)C1=O)Nc1ccc(C(=O)O)cc1,0,0,-10,3,0
O=C(NCCN1CCCC1)c1ccccc1Cl,3,-1,-2,-3,2
Cc1ccc(C(=O)NCC(=O)OC(C)C(=O)Nc2ccc(N(C)C)cc2)s1 (stereo not drawn),2,-5,-15,99*,10
CN(C(=O)CN1C(=O)S/C(=C\c2cccc(Cl)c2)C1=O)C1CCS(=O)(=O)C1 (stereo not drawn),0,-4,6,-14,21
O=C(Cc1ccccc1)N1CCN(S(=O)(=O)c2cccc([N+](=O)[O-])c2)CC1,-2,0,-3,1,26
O=C(O)CCc1c(C(=O)O)[nH]c2ccccc12,1,-2,-12,-6,6
Cc1nn(-c2ccccc2)c(C)c1/C=N/NC(=O)c1cc(O)cc(O)c1,0,-2,-3,29,10
CS(=O)(=O)c1nsc2nc(=O)c(/C=C3\C=Nc4ccccc43)c(N)n12,0,2,-14,90*,-3
CC(NC(=O)CSc1cccc(C(F)(F)F)c1)c1ccccc1 (stereo not drawn),0,-3,-15,-12,10
Cc1oc(-c2ccccc2Cl)nc1CSCC(=O)N1CCCC1,0,-1,34,75,-3
CCc1ccc2c(c1)/C(=C/C(=O)c1cccs1)C(=O)N2,-4,1,50,11,98*
CC(C)Nc1c(N)c(=O)oc2ccccc12,1,-5,-11,92*,-10
CCOC(=O)c1ccc(N2C(=O)CC(SCC(=O)Nc3ccc(S(N)(=O)=O)cc3)C2=O)cc1 (stereo not drawn),2,-2,-9,99*,-19
CN(C)c1ccc(/C=C/c2nnnn2-c2ccccc2)cc1,1,2,nt,99*,-39
COc1cccc(/C=N/NC(=O)CNC(=O)c2ccc3c(c2)OCCO3)c1O,-2,-5,10,94*,-57
CC(=O)c1ccccc1NC(=O)CSc1n[nH]c(=O)n1C1CC1,nt,nt,8,-3,nt
CCOC(=O)c1[nH]c2cc3c(cc2c1CCCN1C(=O)c2ccccc2C1=O)OCCO3,5,-2,1,-25,-3
CCN1CCC(NC(=O)Nc2ccc(F)cc2)CC1,3,0,-14,-4,-4
COc1ccc(-c2c[n+]3c(n2-c2ccc(C)cc2)CCCCC3)cc1,0,2,16,-4,-8
CN(CC(=O)Nc1c(Cl)cccc1Cl)C(=O)c1ccccc1Cc1ccccc1,1,-1,-11,3,-4
COCCNC(=O)c1onc(CSc2ccc(C(C)C)cc2)c1C(=O)O,2,1,-4,89*,0
O=C(CSCCc1ccccn1)Nc1ccccn1,1,1,3,98*,16
O=C(Cn1nnc(-c2ccccc2)n1)NCc1ccco1,-1,-3,3,-2,-31
Oc1ccc(/C=N/Nc2nc(N3CCCC3)nc(N3CCCC3)n2)cc1O,-2,-3,12,99*,?
O=C(c1ccc(OC2CCN(Cc3ccccc3C(F)(F)F)CC2)cc1)N1CCCCC1,5,1,0,-9,4
SMILES,PP5 primary,PP1 inh,CSC inhib,ALR inh,Calb FLC
COc1ccc(OC)c(NC(=O)c2cc(-c3c(C)cc(C)cc3O)n[nH]2)c1,0,2,4,nt,-1
COc1ccc(CSC2=NCCN2)cc1Br,-2,-5,-9,99*,-2
CC1S/C(=N/N=C2CCCCC2)NC1=O (stereo not drawn),-1,-4,-11,6,-7
COc1cc2cc(C(=O)N3CCC(Cc4ccccc4)CC3)[nH]c2cc1OC,1,-3,-6,-11,20
CCNC(=O)C1Cc2cc(S(=O)(=O)N3CCCC3)ccc2N1C(C)=O (stereo not drawn),-1,-2,-5,-3,-13
Cc1ccc(/C=N\Nc2nc3ccc(Cl)cc3[nH]2)o1,3,4,-2,95*,1
O=C(CCC1COc2ccccc2O1)N1CCCC1 (stereo not drawn),1,-9,-6,3,-3
Cc1cc(NS(=O)(=O)c2ccc(NC(=S)NC(=O)/C=C/c3ccccc3)cc2)no1,-1,2,8,nt,-4
CC1CCN(CC(=O)Nc2ccccc2Sc2ccccc2)CC1,3,0,117*,-1,-1
CCN(CCNC(=O)C1CCCN(S(=O)(=O)c2cnc[nH]2)C1)c1ccccc1 (stereo not drawn),0,0,-5,98*,-2
CC(C)(C)c1ccc(-n2ncc3c2CCCC3NC(=O)CN2CCCC2=O)cc1 (stereo not drawn),1,1,-2,-22,-12
O=C(NC(=S)N1CCN(c2ccc(O)cc2)CC1)c1cccs1,3,1,35,99*,-4
Cc1cccc(C(=O)Nc2onc(C)c2C#N)c1,0,-2,-3,96*,?
O=C1CC(c2ccccc2)CC(=NCCO)/C1=C(\O)CCCN1C(=O)c2ccccc2C1=O (stereo not drawn),1,0,2,nt,64*
CCOC(=O)c1ccc2ncc(C(=O)OCC)c(NCCN(C)C)c2c1,-1,1,-12,-10,4
CO/N=C/c1c(-c2ccccc2)nn(C)c1Cl,2,-2,-6,-16,-17
CC(OC(=O)c1ccc(NC(=O)CC#N)cc1)C(=O)NCCC1=CCCCC1 (stereo not drawn),1,-4,-12,98*,nt
CCCCC(=O)NC(c1ccc(Cl)cc1Cl)c1ccc2cccnc2c1O (stereo not drawn),nt,nt,109*,-6,96*
Cc1cccc(N=Nc2c(N)n[nH]c2N)c1,-2,-6,-13,93*,22
CC1Cc2nc(SCC(=O)Nc3nccs3)n(C)c(=O)c2S1 (stereo not drawn),2,0,-5,98*,2
CCn1c(SCC(=O)c2ccccc2)nnc1-c1cccs1,0,-3,-5,nt,30
CC(=O)Nc1ccc(S(=O)(=O)N(C)c2ccc(OCCOc3cccc(C)c3)cc2)cc1,nt,nt,-2,-16,nt
CCOc1ccc(CSC(=N)N)cc1Cl,4,-1,10,100*,4
CC1C/C(=C\c2cccnc2)C(=O)/C(=C/c2cccnc2)C1 (stereo not drawn),3,4,?,96*,nt
CC1CCC(C(=O)c2c(O)c3ccccc3oc2=O)CC1 (stereo not drawn),-4,-1,50,38,108*
OC(CNCc1ccco1)Cn1c2ccc(Br)cc2c2cc(Br)ccc21 (stereo not drawn),5,0,106*,-5,5
COC(=O)c1ccccc1NC(=O)C1CC(=O)N(c2ccccc2)C1 (stereo not drawn),3,7,-6,-7,-4
